From PubChem
A selection: hits, their analogues and other compounds. The true share with any hit is near 10%.
L major viab: Leishmania major promastigote growth inhibition, primary screen; Leishmania major promastigotes, resazurin fluorescence viability; inhibition, % at 10 µM; AID 1063, 2008; 9% of 200,000 active; in the data active = inhibition above about 50%;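 also: promastigotes grown with compound for 44 hours at 28 °C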
HCT116 PTEN-null: growth suppression of PTEN-null HCT116, primary screen, cell-based, CellTiter-Glo; 1.2% of 140,000 active; HCT116 PTEN-null viability, 60 h; active compounds read low; viability, % at 10 µM; AID 827, 2007;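 active = viability at or below a set limit, 4 SD under the median of all tested compounds, cut at about 3.7% in these data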;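 also: PTEN knockout HCT116 line with beta catenin targeted HCT116 as companion control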
HCT116 bCat-KO: primary screen for growth suppressors in beta-catenin knockout HCT116 cells (colon tumor, human); HCT116 beta-catenin knockout viability, CellTiter-Glo, 60 h; active compounds read low; viability, % at 10 µM; 1.5% of 140,000 active; AID 818, 2007;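 active = viability at or under a set limit, the compound median less 4 SD, cut at about 6% in these data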;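 also: 0% = Hyamine 1622 control at 20 µM and 100% = untreated cell control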
ROMK primary: ROMK potassium channel modulators, primary screen, cell-based, thallium flux, MLSMR library; AID 1918, 2009; ATP-sensitive inward rectifier potassium channel 1 (Homo sapiens), P48048; Tet-inducible ROMK, thallium flux fluorescence; actives lie on both sides; B-score at 10 µM; 2% of 130,000 active;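 active = signal ratio slope over the read window, or its plate-corrected B-score, at least 3 SD from the plate mean, either direction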;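 also: B-score of the F/F0 ratio slope over 7 to 12 s after thallium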
INS promoter inh: inhibitors of insulin promoter-driven GFP, primary screen, imaging, TRM-6 cells (human fetal islet line), eGFP reporter, cell count; 0.9% of 130,000 active; inhibition, % at 2 µM; reporter expression induced with tamoxifen;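 active = inhibition above the mean plus 3 SD, with well images judged a real hit on visual review, cut at about 60% in these data, passing the limit was not always enough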
p97 inhibitor: inhibitors of human p97 ATPase, primary screen, biochemical; Transitional endoplasmic reticulum ATPase (Homo sapiens), P55072; recombinant p97 ATPase, Kinase-Glo ATP luminescence, 3 h; inhibition, % at 8 µM; 0.42% of 220,000 active; in the data active = inhibition above about 15%;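 also: 0% = DMSO vehicle and 100% = wells lacking enzyme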
Target sequence (P55072 whole entry, looked up): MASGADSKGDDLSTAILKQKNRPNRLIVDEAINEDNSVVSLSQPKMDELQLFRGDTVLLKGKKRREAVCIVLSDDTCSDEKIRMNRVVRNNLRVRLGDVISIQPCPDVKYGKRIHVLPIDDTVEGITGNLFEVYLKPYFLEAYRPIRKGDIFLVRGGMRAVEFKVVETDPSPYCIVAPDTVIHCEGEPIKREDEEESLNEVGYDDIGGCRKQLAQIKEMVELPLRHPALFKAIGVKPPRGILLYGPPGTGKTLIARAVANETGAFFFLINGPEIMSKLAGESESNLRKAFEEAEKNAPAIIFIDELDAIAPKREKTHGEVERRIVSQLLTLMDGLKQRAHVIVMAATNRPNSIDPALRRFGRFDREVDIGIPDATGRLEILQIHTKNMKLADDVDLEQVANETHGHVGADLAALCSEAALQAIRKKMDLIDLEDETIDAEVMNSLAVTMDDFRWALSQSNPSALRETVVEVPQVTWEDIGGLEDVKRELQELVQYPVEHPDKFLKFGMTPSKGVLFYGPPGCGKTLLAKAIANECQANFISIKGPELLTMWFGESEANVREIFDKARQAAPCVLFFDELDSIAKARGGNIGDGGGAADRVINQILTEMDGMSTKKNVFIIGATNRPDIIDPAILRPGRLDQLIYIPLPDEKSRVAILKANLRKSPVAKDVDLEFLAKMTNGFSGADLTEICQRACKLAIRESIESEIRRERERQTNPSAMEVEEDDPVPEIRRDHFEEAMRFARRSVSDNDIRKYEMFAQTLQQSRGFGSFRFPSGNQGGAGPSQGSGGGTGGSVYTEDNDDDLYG
Numbers without * were called inactive; . = no result shown.

SMILES	L major viab	HCT116 PTEN-null	HCT116 bCat-KO	ROMK primary	INS promoter inh	p97 inhibitor
COc1ccccc1-c1csc(NC(=O)c2ccc(N3C(=O)CCC3=O)cc2)n1	-4	.	.	1.2	.	3
CC(NC(=O)C(c1ccccc1)c1ccccc1)C(=O)N1CCCCC1 (stereo unspecified)	52*	.	.	0.2	-78	-4
CCn1cc([N+](=O)[O-])c(C(=O)Nc2ccn(Cc3ccccc3)n2)n1	-10	97	105	.	-16	-4
Nc1cc(Cl)ccc1C(=O)OCC(=O)N1CCOCC1	.	.	.	.	.	-1
Cc1cc(C(=O)CCl)c(C)n1CCc1ccc(F)cc1	100*	.	.	0.018	100*	1
COc1ccccc1NS(=O)(=O)c1cc(NC(=O)c2ccncc2)ccc1N1CCCC1	4	.	.	1.2	-20	5
COc1cccc(C2c3[nH]c4ccccc4c3CCN2Cc2ncc[nH]2)c1 (stereo unspecified)	4	.	.	-1.1	.	3
COc1ccc(C(=O)/C=C/c2cc(OC)c(O)c(OC)c2)c(F)c1	90*	8	8	-2.6	-20	5
N#Cc1cccnc1N1CCC(C(N)=O)CC1	.	.	.	.	.	10
COc1ccc(/C=C/CN2CCCC(CO)(Cc3cccc(Cl)c3)C2)cc1 (stereo unspecified)	97*	.	.	-2	.	0
CCOC(=O)c1nnn(CC(=O)N2N=C(c3cccc4ccccc34)CC2c2ccccc2)c1C(=O)OCC (stereo unspecified)	52*	88	88	-0.19	-10	2
CC(C)(C)OC(=O)N1CCN(C(=O)c2cccnc2Cl)CC1	-4	.	.	-0.34	.	1
CCOC(=O)c1nn(-c2cccc(OC)c2)c(-c2ccccc2)c1C(=O)c1ccccc1	14	66	65	.	20	1
O=S(=O)(CC(CN1CCCCC1)N1CCCCC1)c1ccccc1 (stereo unspecified)	98*	.	.	-0.52	.	-1
O=S(=O)(Nc1nc2ccccc2nc1Nc1cccc(S(=O)(=O)N2CCCCC2)c1)c1ccccc1	69*	26	32	.	35	-1
COc1ccc(Br)cc1/C=C/C(=O)Nc1c(C)cccc1C	62*	63	77	.	.	6
COC(=O)c1cn(NC(=O)/C=C/c2ccc(OC)c(OC)c2)c(=O)c2ccccc12	-10	98	89	.	.	5
Cc1ccc(SCC(=O)Nc2cccc(C(=O)NC(C)(C)C)c2)cc1	95*	85	76	.	-7	-2
O=C(c1ccc(-c2ccccc2)cc1)C1CCCN(Cc2ccncc2)C1 (stereo unspecified)	93*	.	.	-1.6	.	0
Cc1ccc(NC(=O)CSc2nc3ccccc3c(=O)n2CCCN2CCCCC2)cc1C	100*	2.1*	1.9*	.	-26	-4
CC(C)CCN1CCN(CC(c2ccccc2)c2ccccc2)CC1CCO (stereo unspecified)	91*	.	.	-1.6	-8	-1
CC(NC(=S)NCc1ccccc1)C12CC3CC(CC(C3)C1)C2 (stereo unspecified)	6	.	.	0.0025	.	2
CCCc1c(CC)c(=N)c2ccccc2n1C	53*	67	56	.	-3	-4
O=C(O)/C=C/C(=O)OC1CC2CCC1C2 (stereo unspecified)	.	.	.	-0.021	.	-3
CCSc1ccc2cc(OC)ccc2[n+]1CC	84*	.	.	0.52	.	11
SMILES	L major viab	HCT116 PTEN-null	HCT116 bCat-KO	ROMK primary	INS promoter inh	p97 inhibitor
CC(C)CCN1CCN(Cc2nc3ccccc3s2)CC1CCO (stereo unspecified)	82*	.	.	-0.62	-7	-3
COc1cccc(C(=O)Oc2c(CN3CCOCC3)cc(Cl)c3cccnc23)c1	100*	1.4*	1.6*	.	14	2
Cc1ccccc1N(CC(=O)NCc1ccc2c(c1)OCO2)C(=O)CCC(=O)Nc1ccccn1	61*	95	102	.	.	-2
CSc1nc(N)nc(SC2C=CCCC2)c1C#N (stereo unspecified)	-3	66	65	.	-311	-7
COc1ccc(C(OCC2CO2)c2ccc(OC)cc2)cc1 (stereo unspecified)	-7	.	.	-0.21	77*	-3
CCOC(=O)c1c(NC(=S)NC(=O)c2ccc(Cn3cc(Cl)cn3)o2)sc2c1CCC(C)C2 (stereo unspecified)	-3	1.5*	1.9*	.	.	1
Cn1c(SCC(=O)N/N=C/c2ccc([N+](=O)[O-])s2)nnc1-c1ccccc1	100*	1.6*	1.9*	.	-72	2
COc1ccc(N2CC(C(=O)N/N=C/c3cc([N+](=O)[O-])ccc3O)CC2=O)cc1 (stereo unspecified)	-4	.	.	0.69	17	2
CCCCSc1nc(C)[nH]c1[N+](=O)[O-]	-5	106	110	0.19	75*	5
CCC(=O)Nc1c(C)ccc2nsnc12	-6	90	96	.	47	2
Cc1ccc(C(=O)Oc2cccnc2)cc1[N+](=O)[O-]	-6	100	92	-2.2	-33	1
CCn1c(SCC(=O)Nc2ccccc2OC)nc2ccccc2c1=O	5	79	79	.	57	-2
CC(=O)C(C)Oc1ccc(Cc2ncc(C(F)(F)F)cc2Cl)cc1 (stereo unspecified)	4	.	.	-0.32	-16	2
COc1ccc(C)cc1S(=O)(=O)Nc1ccc2c(c1)OCO2	0	.	.	0.23	.	-4
COCCNC(=S)Nc1ccc(N2CCCCC2)cc1	3	.	.	0.4	.	0
CCC1CCCCN1C(=O)CSc1nnc(-c2ccco2)o1 (stereo unspecified)	-4	98	94	.	86*	3
O=S(Cc1ccccc1)CC(O)(c1ccc(Cl)cc1)c1ccc(Cl)cc1 (stereo unspecified)	15	13	5.7*	.	.	-7
COCCNC(=O)C(c1ccccc1)N(Cc1cccs1)C(=O)Cn1nnc2ccccc21 (stereo unspecified)	10	95	112	.	31	3
CS(=O)(=O)N(CC(=O)Nc1ccc(S(=O)(=O)N2CCCC2)cc1)c1ccccc1F	-4	105	93	0.027	-14	0
O=C(CNC(=S)N(Cc1ccccc1)Cc1ccccc1F)NCCc1ccc(Cl)cc1	98*	.	.	0.71	33	0
CC(C)=CCCC(C)CN1CCC(N2CCC(C(=O)N3CCOCC3)CC2)CC1 (stereo unspecified)	96*	.	.	.	.	-2
O=[N+]([O-])c1ccc(-c2nc(NCc3ccccc3)c3ccccc3n2)cc1	20	72	86	.	.	-1
COc1cccc(C(=O)COC(=O)c2n[nH]c(=O)c3ccccc23)c1	-13	.	.	-0.73	23	8
O=C(c1ccc(N2CCOCC2)cc1[N+](=O)[O-])N1CCOCC1	-10	.	.	1.3	-49	2
CCOc1ccc2[nH]c(=O)c(CN(CC3CCCN3CC)C(=O)NCc3ccccc3)cc2c1 (stereo unspecified)	-4	73	81	.	-72	0
C#CCOCCOCCOCCNc1nc(N2CCN(C(=O)[C@H](CCCCN)n3cc([C@@H](N)C(C)CC)nn3)CC2)nc(N2CCN(C(=O)[C@H](CCCCN)n3cc([C@@H](N)CC(C)C)nn3)CC2)n1 (stereo partly specified)	-11	.	.	.	.	4
